Screening results (PubChem BioAssay)
Compounds with a hit are over-represented: about 4.1% of the library has one in this group of screens.
DAX1 inh-1: inhibits human nuclear receptor DAX1. P51843. HEK293 Gal4-DAX1 luciferase reporter, luminescence. inhibition, % at 6.75 µM. 0.99% of 340,000 active;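 active means inhibition above the mean over all tested compounds plus 3 SD, cut at about 4.2% in these data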;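 further: 0% = DAX1-transfected cells with DMSO and 100% = empty-vector control cells with DMSO; inhibition shows as a rise in luminescence from relieved DAX1 repression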
Target sequence (P51843 207-470 limits assumed): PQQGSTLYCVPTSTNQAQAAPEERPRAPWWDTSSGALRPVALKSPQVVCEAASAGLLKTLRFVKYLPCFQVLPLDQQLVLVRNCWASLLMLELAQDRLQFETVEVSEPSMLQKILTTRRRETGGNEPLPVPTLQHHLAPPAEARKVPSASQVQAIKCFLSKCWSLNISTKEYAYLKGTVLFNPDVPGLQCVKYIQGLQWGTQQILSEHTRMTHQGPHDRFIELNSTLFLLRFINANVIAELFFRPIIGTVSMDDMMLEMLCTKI
hgDAF-12 ag: agonists of H. glycines DAF-12 nuclear receptor. HEK293 GAL4-hgDAF12 UAS-luciferase reporter, agonist luminescence; normalized to butyrate control. activation, % at 6.8 µM. 1.8% of 370,000 active;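 active means activation above a cutoff set at the mean of all screened compounds plus 3 SD, cut at about 10% in these data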;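 further: 0% = DMSO wells and 100% = sodium butyrate wells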
DAX1 inh-2: blocks DAX1 repression of SF-1 activated StAR promoter. 1.1% of 370,000 active. inhibition, % at 6.8 µM. HEK293T StAR-luciferase reporter, SF-1/DAX-1 repression relief;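 active means inhibition above the mean over all tested compounds plus 3 SD, cut at about 3.6% in these data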;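 further: 0% = DAX-1 cells with DMSO and 100% = cells lacking DAX-1 with DMSO; higher inhibition means more luminescence from relief of DAX-1 repression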
hcDAF-12 act: activators of H. contortus DAF-12 nuclear receptor | HEK293 hcDAF-12 lit1-tk-luc reporter, luminescence; 0% DMSO, 100% Δ7-dafachronic acid | 1.4% of 370,000 active | AID 652067 | activation, % at 6.8 µM;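 active means activation above the mean of all tested compounds plus 3 SD, cut at about 5.5% in these data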;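 further: 100% = response to 3 µM Δ7-dafachronic acid high control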
ssDAF12 agonist: activates DAF-12 receptor from parasite S. stercoralis | 1% of 370,000 active | HEK293 ssDAF-12/GRIP1 lit1-tk-luc reporter, luminescence; % of 3 µM dafachronic acid response | activation, % at 6.8 µM;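 active means activation above the mean over all tested compounds plus 3 SD, cut at about 0.9% in these data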;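 further: 0% = DMSO-only wells and 100% = 3 µM delta7-dafachronic acid wells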
DAX1 inh confirm: NR0B1 (human) inhibition, confirmation. AID 652134. HEK293T StAR-promoter luciferase reporter, SF-1/DAX-1 repression. shares compounds with DAX1 inh-2. 87% of 2,400 active. inhibition, % at 6.8 µM;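 active means inhibition above the average of every tested compound plus 3 SD, cut at about 3.8% in these data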;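 further: 0% = DAX-1 cells with DMSO and 100% = no DAX-1 control cells with DMSO; active compounds raise luminescence by relieving repression of the StAR reporter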
SF1 mutant ctr: counter-screen for DAX1 inhibitors: nonselective inhibitors with SF-1 AF2 mutant | inhibition, % at 6.8 µM | shares compounds with DAX1 inh-2 | 78% of 2,400 active | HEK293 StAR-luciferase, luminescence;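 active means inhibition above the mean of all tested compounds plus 3 SD, cut at about 3% in these data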;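 further: 0% = DAX-1 transfected cells with DMSO and 100% = cells without DAX-1 with DMSO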
The depositor's hits bear a star; . = not tested or not shown.

SMILES	DAX1 inh-1	hgDAF-12 ag	DAX1 inh-2	hcDAF-12 act	ssDAF12 agonist	DAX1 inh confirm	SF1 mutant ctr
Cc1c(C(=O)Nc2ccccn2)sc2nc3n(c(=O)c12)CCC3	1	7	8.8*	5	0	9.8*	6.1*
Cc1ccc(OCc2cc(C(=O)N(CCO)Cc3cccs3)no2)cc1C	3	7	5.1*	5	0	6.1*	3.7*
N#Cc1cccc(NC(=O)OC2CCC23CCC(c2ccccc2)CC3)c1 (stereo unspecified)	.	0	-2	-3	-2	.	.
COc1ccc(C(=O)Nc2nnc(SCC(=O)NCc3ccco3)s2)c(OC)c1	-2	10	5.0*	2	0	5.5*	0
Cc1ccc(CN2CCCCC(NC(=O)c3c(F)cccc3F)C2=O)cc1 (stereo unspecified)	.	1	-1	-2	-1	.	.
CCC(c1nnnn1-c1ccc2c(c1)OCCO2)N1CCN(CC)CC1 (stereo unspecified)	.	0	5.4*	0	-1	3	2
CCCCn1c(N)c(N(CCOC)C(=O)c2cc(CC)c(C)s2)c(=O)[nH]c1=O	-2	0	0	1	-1	.	.
COc1ccccc1CCNC(=O)COc1cccc2c1OC(C)(C)C2	0	-3	4.6*	-2	-1	0	0
Nn1c(SCc2cccc3ccccc23)nnc1-c1cc(-c2ccc(Cl)cc2)n[nH]1	.	2	-1	-3	-2	.	.
Cc1ccnc(NC(=O)CNC(=O)COc2ccccc2)c1	2	9	7.6*	3	0.9*	7.2*	4.0*
On1c(-c2ccccc2)nc2ccccc21	1	3	1	0	-1	.	.
CC1=C(C(=O)Nc2ccccn2)C(c2ccc(Cl)cc2Cl)NC(=S)N1 (stereo unspecified)	0	2	1	1	-1	.	.
CC(C)(C)c1ccc(-c2nnc(SCC(=O)Nc3ccc4c(c3)OCCO4)n2-c2ccc(Cl)cc2)cc1	.	-2	0	-1	-2	.	.
O=C(OCC(=O)N1CCCCC1)c1cc(=O)[nH]c2ccccc12	1	6	4.9*	3	-1	3	2
Cc1ccc(Oc2ccc(NC(=O)c3ccco3)cc2)cc1	1	3	-1	-1	-1	.	.
COc1ccc2c(c1)CCc1c(C(=O)N(C)c3ccccc3)noc1-2	1	9	1	1	0	.	.
COc1cccc(/C=C2/Sc3ccc(C(=O)NCCN4CCCC4)cc3NC2=O)c1	0	3	10*	0	-1	4.6*	3.2*
O=C(Nc1ccc(Cl)cc1)N1CCC(c2ccccc2)C1 (stereo unspecified)	6.8*	12*	5.6*	3	1	12*	6.6*
Nc1cc2[nH]c(=O)c3ccccc3c2cc1[N+](=O)[O-]	1	7	5.4*	2	-1	0	-1
CCOCC(=O)NC1CCc2cc(OC(=O)COCC)c(OC)c(OC)c2-c2ccc(SC)c(=O)cc21 (stereo unspecified)	1	-4	4.5*	1	-1	17*	-6
O=C(Nc1ccc(N2CCCC2)cc1)c1ccccc1F	0	13*	4.5*	5	0	7.1*	3.5*
C(=N\Nc1ccccn1)/c1ccc(N2CCOCC2)cc1	0	11*	5.0*	3	-1	8.8*	7.0*
CCCN1C=CC(=C2C(=O)c3ccccc3C2=O)C=C1	-4	-14	-4	-6	-4	.	.
Cc1ccc(Cc2c(-c3ccco3)nc3c4ccccc4ccn23)cc1	.	-9	-2	3	0	.	.
O=C(/C=C/c1ccc2c(c1)OCO2)Nc1cccnc1	4	11*	11*	3	-1	14*	4.5*
SMILES	DAX1 inh-1	hgDAF-12 ag	DAX1 inh-2	hcDAF-12 act	ssDAF12 agonist	DAX1 inh confirm	SF1 mutant ctr
CC(C)(C)c1ccc(C(=O)NC(=S)NNC(=O)COc2ccccc2)cc1	1	11*	12*	2	0	2	2
O=c1c2ccccc2sc2ccccc12	2	2	1	2	-1	.	.
COc1cccc(CNC(=O)Cn2c(-c3ccccc3)cc(C(C)=O)c2C)c1	.	0	-2	-2	-1	.	.
Cc1ccc(NC(=O)c2cnccn2)nc1	1	8	4.6*	5	-1	5.0*	3.3*
Cc1sc2ncnc(N3CCN(Cc4ccccc4)CC3)c2c1-c1ccc(F)cc1	2	-1	0	-2	-1	.	.
CC(=O)Nc1ccc(OCC(C)CN2CCC(C(O)(c3ccccc3)c3ccccc3)CC2)cc1 (stereo unspecified)	.	-3	0	-1	-2	.	.
COC(=O)C1=C(NC(C)=O)CCS1	0	-2	0	0	-2	.	.
O=C(c1ccc([N+](=O)[O-])o1)N1CCc2ccccc21	1	-1	-1	0	0	.	.
Cc1ccc(-n2nc3c(Cl)nnc(C)c3c2C)cc1	-1	-1	0	0	-2	.	.
Cc1ccc(N=C/C(C(=O)C(F)(F)F)=C(\O)c2cccs2)cc1	-3	5	4.5*	6.5*	0	18*	6.2*
COc1ccc(-c2cc(C(=O)Nc3ccc(NC(C)=O)cc3)[nH]n2)c(C)c1	.	9	2	2	-1	.	.
COc1ccc(/C=N/Nc2nncc3ccccc23)cc1	-2	17*	6.4*	11*	1.9*	14*	2
COc1ccc(C(N)c2csc(Nc3ccc(S(C)(=O)=O)cc3)n2)cc1 (stereo unspecified)	.	-1	0	-2	-1	.	.
COc1ccc(-c2csc(-c3ccc(C(=O)O)cc3)n2)cc1	3	12*	4.7*	4	1	12*	7.0*
CCC(C(=O)Nc1ccccc1N1CCCC1)c1cccc(C)c1 (stereo unspecified)	.	2	-1	1	-1	.	.
COc1cc2cc(C(=O)NC(C)c3cccc4ccccc34)c(N)nc2cc1OC (stereo unspecified)	.	2	5.1*	-3	-1	2	-1
CC(C)C[C@@H]1COc2cc(Br)ccc2S(=O)(=O)N1Cc1cn(Cc2ccccc2)nn1	.	1	0	-1	-1	.	.
C/C(=N\NC(=O)c1ccco1)c1ccc(NC(=O)c2cccs2)cc1	1	11*	4.7*	2	0	-1	-1
C[C@H]1C2CC(OC(=O)Nc3ccc(F)cc3)C(C2)[C@H]2CCCCN21 (stereo partly specified)	.	-3	-1	-1	0	.	.
Cc1cc(NC(=O)c2ccco2)sc1C	1	7	4.5*	5.7*	1	6.4*	4.5*
N#Cc1ccccc1S(=O)(=O)N1CCC(C(=O)NCc2ccccc2CN2CCCC2)CC1	0	0	5.4*	-1	-1	2	-1
Cc1ccnc2nc(C(=O)Nc3ccc4c(c3)OCO4)nn12	1	9	4.6*	3	0	8.9*	5.2*
COC(=O)CCN(Cc1ccc(OC)cc1OC)S(=O)(=O)c1ccccc1Br	.	-3	-1	-3	-1	.	.
